Source: PubChem BioAssay
ClpP mod = qHTS Assay for Activators of ClpP; Potency, µM (series often up to 57.5 µM); purified B. subtilis ClpP, FRET peptide cleavage, 20 min; actives 1.9% (n = 340,000); active = well fitted falling curve with a large enough effect; inconclusive = small, poorly fitted or top-dose-only effect; inactive = no such curve, though single readings can be large or run the other way; also: the source files actives as falling curves though it sought activators and does not explain the sign; nearly all actives have a fitted effect of over 65% in size
Target sequence (P80244 whole entry, looked up): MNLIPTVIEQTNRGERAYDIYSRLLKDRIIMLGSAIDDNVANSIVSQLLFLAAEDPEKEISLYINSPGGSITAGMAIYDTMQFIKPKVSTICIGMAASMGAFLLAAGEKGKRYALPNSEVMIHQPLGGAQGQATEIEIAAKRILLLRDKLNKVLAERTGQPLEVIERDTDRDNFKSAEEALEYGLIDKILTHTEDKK
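ClpP 10 microg/mL final, pH 8 Tris/KCl buffer with BSA, glycerol, Tween-20; compound pinned in; FRET-FV substrate; RT 20 min; Ex320/Em430; ΔFRET vs ADEP 5.8 microM, DMSO, no enzyme.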
D3 antag = D3 dopamine receptor (human) antagonism; D3R cells, DiscoveRx beta-arrestin luminescence, antagonist mode; hits give low values; P35462; AID 652054; max response, negative = inhibition, %; actives 2.5% (n = 360,000); in the data active = max response below about -50%; inconclusive = no clear call, values can overlap the other calls
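Cells plated overnight at 1500 cells/well, then exposed to library compounds with dopamine controls for 90 minutes at 37 degrees C. DiscoveRx reagent added for 30–60 minutes at room temperature; luminescence read, quantitative HTS format.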
GLP1R ag = agonists of human GLP-1 receptor. P43220. HEK293 GLP-1R CRE-luciferase, luminescence, 4-6 h; cells express a hypersensitive GLP-1R form. Potency, µM (titrated, usually from 45.6 µM), actives largely listed as activators. actives 0.007% (n = 380,000). AID 624172
Target sequence (P43220 whole entry, looked up): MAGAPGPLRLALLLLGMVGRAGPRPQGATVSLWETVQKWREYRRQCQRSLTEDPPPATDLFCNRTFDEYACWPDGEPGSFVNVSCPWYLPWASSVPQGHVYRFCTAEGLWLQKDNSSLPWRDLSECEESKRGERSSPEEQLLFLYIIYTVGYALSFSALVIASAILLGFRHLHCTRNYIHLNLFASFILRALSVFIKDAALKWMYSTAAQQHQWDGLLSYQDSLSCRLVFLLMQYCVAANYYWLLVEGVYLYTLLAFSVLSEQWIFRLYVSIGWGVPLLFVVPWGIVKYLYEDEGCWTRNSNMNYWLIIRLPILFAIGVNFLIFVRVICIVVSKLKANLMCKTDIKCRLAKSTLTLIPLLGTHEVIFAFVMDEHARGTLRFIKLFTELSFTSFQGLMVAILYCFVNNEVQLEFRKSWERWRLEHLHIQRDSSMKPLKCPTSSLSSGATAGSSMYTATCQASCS
D3 ag = activates the human D3 dopamine receptor; D3R DiscoveRx beta-arrestin cells, luminescence, 90 min; max activation, %; actives 0.58% (n = 410,000); in the data active = max activation above about 30%
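Agonist-mode cell screen: cells plated at 1500/well and incubated overnight at 37 °C, then exposed to library compounds for 90 min at 37 °C. Detection reagent was added for 30–60 min at room temperature, and luminescence was read.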
GLP1R cytotox = cytotoxicity in counter-screen for GLP-1R inverse agonists. actives 0.13% (n = 410,000). HEK293 cAMP-luciferase reporter cells, luminescence, 24 h. Potency, µM (top dose mostly 38.3 µM), actives largely listed as inhibitors. AID 624418;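 also: loss of luciferase light is scored as toxicity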
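1536-well qHTS counterscreen of the MLSMR; 200 cells/uL, 12 h pre-incubation, 23 nL cpd, 24 h at 37 deg C 5% CO2, luciferase detection reagent, 12 min RT, luminescence. Inhibition = undesired.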
GLP1R inv ag = inverse agonists of human GLP-1 receptor; actives 1.6% (n = 410,000); P43220; Potency, µM (highest dose often 38.3 µM), usual class: inhibitors; HEK293 GLP-1R CRE-luciferase, luminescence, 24 h; GLP-1R form is constitutively active; AID 624417; also: nearly all actives have a fitted effect of over 55% in size
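HEK293 cells stably co-expressing a cAMP-responsive luciferase reporter and constitutively active GLP-1R were seeded, incubated 12 h, then exposed to compounds for 24 h at 37 C. Luminescence was read 12 min after detection reagent; inverse agonists lower signal.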
Numbers stand for hits; – = inactive; ? = inconclusive; · = not tested or not shown; ! = not active in a repeat; [ ] = another dose, or the depositor's remark. Only some compounds are listed: those with a hit (about 5.7% of all), similar ones and a draw of the others. Unless noted, calls follow the shape of the dose curve; as a rule, active = well fitted curve in the direction sought with a large enough effect; inconclusive = small, poorly fitted or top-dose-only effect, or another doubt; inactive = no such curve, though single readings can be large; an effect the other way counts as inactive or inconclusive.

SMILES | ClpP mod | D3 antag | GLP1R ag | D3 ag | GLP1R cytotox | GLP1R inv ag
Cc1ccc(N(Cc2cccs2)C(=O)Nc2cccc(Cl)c2)cc1 | – | · | · | – | – | –
CN(C)c1ccc(N=Nc2nc3ccccc3n2C)cc1 | – | -74.5 | – | – | 5.01µM | ?
OC(CN1CCCCC1)c1cc(-c2ccccc2)on1 (stereo not drawn) | · | · | – | – | · | ·
Cc1ccc(N2CC(NC(=O)/C=C\c3ccc4c(c3)OCO4)CC2=O)cc1C (stereo not drawn) | – | · | · | – | – | –
Cc1ccc2c(=O)c(C(=O)c3ccc(F)cc3)cn(CC(=O)NCc3ccccc3)c2n1 | – | · | · | – | – | –
Cc1ccc(CN2CCNC(=O)C2CC(=O)NCc2cc(C)n(C)n2)cc1 (stereo not drawn) | 32µM | – | – | – | – | –
COc1cc2cc(CN(CCc3ccccc3C)C(=S)NCCCN(C)C)c(=O)[nH]c2cc1OC | 14µM | – | – | – | – | ?
CC1CCN(CCOCCSc2ccc(Cl)cc2)CC1 | – | -109.5 | – | – | – | ?
O=[N+]([O-])c1ccccc1OCCN1CCCC1 | – | -61 | – | – | – | –
Cc1ccc(-c2nc3cc(NC(=O)c4cc5ccccc5o4)ccc3o2)cc1Cl | – | · | · | – | – | –
Cc1ccc(-n2c(=O)c3c(C)c(C(=O)N(C)C)sc3n(CC(=O)C(C)(C)C)c2=O)cc1C | – | · | · | – | – | –
NC(N)=N/N=C/c1ccc(OCc2ccccc2Cl)cc1 | – | – | – | – | ? | 11µM
COCCNC(=O)CCn1c(=O)c2cc(OC)c(OC)cc2n(CC(=O)Nc2ccc(Cl)cc2F)c1=O | – | · | · | – | – | –
CCCCc1nn2c(=O)cc(COC(=O)c3ccco3)nc2s1 | – | · | · | – | – | –
Cc1cc(C)c(NC(=O)c2cc(C)nc3c2c(C)nn3-c2cccc(F)c2)c(C)c1 | – | · | · | – | – | –
COc1cc(NC(=O)CN2C(=O)C(c3ccc(C)cc3)=NC23CCCCCC3)cc(OC)c1 | – | · | · | – | – | –
CC1=CN2C(c3cccc([N+](=O)[O-])c3)=NON(c3ccc(C)cn3)C2C=C1 (stereo not drawn) | – | – | – | – | – | –
Cc1nc2ccccn2c(=O)c1NC(=O)c1ccccc1Cl | – | · | · | – | – | –
CCN(CC)c1nc2ccccc2nc1C(=O)Nc1ccc(C(C)=O)cc1 | – | · | · | – | – | ?
CCN(c1ccc(C)cc1C)S(=O)(=O)c1nnc(NC(=O)C(C)C)s1 | – | – | – | – | – | ?
COc1cccc(NC(=O)CSc2nc3ccccc3cc2Cc2ccccc2)c1 | – | -52 | – | – | – | ?
Cc1cccc(OCCNC(=O)c2cccc(Oc3ccc(C(F)(F)F)cc3[N+](=O)[O-])c2)c1 | – | – | – | – | – | 2.5µM
O=C(CSc1nc(=O)n(Cc2ccco2)c2c1CCC2)NCc1ccc(Cl)cc1 | – | · | · | – | – | –
CC(=O)c1ccc(S(=O)(=O)N2CCN(CCOc3ccc(Br)cc3)CC2)cc1 | – | – | – | 49.5 | – | ?
Cn1c(C(=O)Nc2ccc(OC(F)(F)F)cc2)cc2c(=O)n3ccccc3nc21 | ? | · | · | – | – | –
SMILES | ClpP mod | D3 antag | GLP1R ag | D3 ag | GLP1R cytotox | GLP1R inv ag
Cc1ccc(-n2ncc3c(Nc4ccc(Oc5ccccc5)cc4)ncnc32)c(C)c1 | – | · | · | – | – | 10µM
Cc1cc(-c2cc(-c3ccc(Cl)cc3)on2)nc(NC2CCCC2)n1 | 25µM | – | – | – | – | –
CCOC(=O)C1=C(C)NC(C)=C(C(=O)OC)C1c1ccco1 (stereo not drawn) | · | – | – | – | – | –
CCOC(=O)c1c(NC(=O)c2ccccc2N(C)S(=O)(=O)c2ccccc2)sc2c1CCCC2 | 13µM | – | – | – | – | ?
COCc1cc(=O)[nH]c(SCCS(=O)(=O)c2ccc(C)cc2)n1 | – | – | – | – | – | –
Fc1ccc(C(NCCc2ccc(Cl)cc2)c2nnc(-c3ccccc3)o2)c(Cl)c1 (stereo not drawn) | – | · | · | – | – | 10µM
COC(=O)C1=[N+]([O-])OC(C(=O)OC)C1c1c[nH]c2ccccc12 (stereo not drawn) | – | -56 | – | – | – | –
COCCn1c(-c2ccc(NC(C)=O)cc2)nc2c1c(=O)[nH]c(=O)n2CC(C)C | · | – | – | – | – | –
COc1ccc(S(=O)(=O)N2CCC3CC2c2c(-c4ccc(C(F)(F)F)cc4)cccc23)cc1 (stereo not drawn) | – | – | – | 52 | – | ?
O=S(=O)(c1ccccc1)c1nnn2c1nc(NCc1ccccc1)c1sccc12 | – | · | · | – | – | –
C=C1/C(=C\C=C2/CCC[C@@]3(C)[C@@H]([C@H](C)OCCC(C)(C)O)CC[C@@H]23)C[C@@H](O)C[C@@H]1O | · | · | – | · | · | ·
O=C1OCCN1CCN(CN1C(=O)CCC1=O)CN1C(=O)CCC1=O | – | -57 | – | – | – | –
CCOc1ccc(-c2nc(SCC(=O)NC3CCCC3)c(-c3ccccc3)[nH]2)cc1OC | – | · | · | – | – | ?
CCNC(=O)C1(C)CCN1CCC(=O)c1ccc(Br)cc1 (stereo not drawn) | – | – | – | 73.0 | – | –
O=C(NCc1ccccc1F)C1CC(=O)N(Cc2ccco2)C1 (stereo not drawn) | – | – | – | – | – | –
Cc1c(OCC(=O)N[C@@H](Cc2ccccc2)C(=O)O)ccc2c1oc(=O)c1ccccc12 | – | – | – | 31 | – | –
Cc1ccc(CN2C(=O)C(Cc3ccccc3)Nc3ncnc(N4CCCCC4)c32)cc1 (stereo not drawn) | – | -84! | – | – | – | ?
CC(C)CN(C(=O)COc1ccc2ccc(=O)oc2c1)C1CCS(=O)(=O)C1 (stereo not drawn) | – | – | – | – | – | –
CC1=C(C#N)C(c2cccnc2)C2=C(N1)c1ccccc1C2=O (stereo not drawn) | – | – | – | – | –[0.307 µM] | –[0.307 µM]
O=C(NNC(=O)C1COc2ccccc2O1)c1ccccc1O (stereo not drawn) | ? | – | – | 32.4 | – | –
COc1ccccc1S(=O)(=O)N1CCn2cccc2C1C (stereo not drawn) | 28µM | – | – | – | – | –
CSc1ccc(CNCCCN(C)C)cc1 | – | – | – | – | – | ?
Cc1c(C#N)c2ncn(Cc3ccccn3)c(=O)c2n1-c1ccccc1 | 28µM | – | – | – | – | –
O=C1NC[C@@H](CCCCN2C[C@H](Cc3ccccc3)N(CCc3ccccc3)C(=O)C2=O)N(CCc2ccccc2)C1=O | – | – | – | – | – | –
CC1=C(C#N)C(c2cccnc2)C2=C(CCCC2=O)N1 (stereo not drawn) | 8.9µM | – | – | – | – | –
CCc1nnc(NC(=O)c2nc(S(=O)(=O)Cc3ccc(C)cc3)ncc2Cl)s1 | – | -50.4 | – | – | ? | ?
OCC1(Cc2ccc(Cl)cc2)CCN(Cc2ccc3nsnc3c2)CC1 | · | ? | – | – | – | ?
